# Screens (PubChem)
# SARS PLpro yeast – inhibitors of SARS-CoV papain-like protease in yeast. Potency, µM (highest dose often 32.9 µM), without a hit: top-dose activity, positive = growth rescue, actives largely listed as activators. S. cerevisiae expressing SARS-CoV PLpro, growth rescue. actives 0.19% (n = 330,000); calls by dose curve; further: 0% is about no effect; nearly all actives have a fitted effect of over 55% in size
# AmpC detergent – inhibitors of E. coli AmpC beta-lactamase with detergent; actives 0.041% (n = 370,000); Potency, µM (titrated, usually from 114 µM), for inactives: at the highest dose activity change, negative = inhibition, hits mostly inhibitors; AmpC hydrolysis of nitrocefin, absorbance 480 nm, 0.01% Triton;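 further: 0% = no-compound wells and -100% = no-enzyme wells; nearly all actives have a fitted effect of over 25% in size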
# Target sequence (P00811 whole entry, looked up): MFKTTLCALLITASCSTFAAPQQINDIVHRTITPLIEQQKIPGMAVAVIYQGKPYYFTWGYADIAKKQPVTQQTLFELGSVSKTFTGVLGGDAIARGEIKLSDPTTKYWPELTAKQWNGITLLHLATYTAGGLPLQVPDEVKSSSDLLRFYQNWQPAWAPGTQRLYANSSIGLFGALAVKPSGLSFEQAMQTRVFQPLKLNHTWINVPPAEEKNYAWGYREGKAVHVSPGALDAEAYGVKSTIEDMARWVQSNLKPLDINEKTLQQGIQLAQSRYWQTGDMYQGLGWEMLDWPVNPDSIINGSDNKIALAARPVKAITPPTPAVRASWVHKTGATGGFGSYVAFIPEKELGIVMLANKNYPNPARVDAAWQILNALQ
#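 20 mM phosphate pH 7.0 + 0.01% (detergent screen) or 0.0001% Triton X-100; 5.3 nM AmpC reagent; cpd preinc 15 min RT; nitrocefin (800 uM stock) to start; A480 q20 s × 4 min; Activity was normalised to no-enzyme and no-compound control wells.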
# AmpC inh no detg – blocks E. coli AmpC beta-lactamase in detergent-free assay; AmpC nitrocefin hydrolysis, absorbance 480 nm, 0.0001% Triton; P00811; actives 0.52% (n = 330,000); Potency, µM (highest dose often 57.1 µM), without a hit: at the highest dose activity change, negative = inhibition, most hits filed as inhibitors;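 further: plate controls were no compound for no effect and no enzyme for full effect; nearly all actives have a fitted effect of over 20% in size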
#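 AmpC (5.3 nM in the dispensed reagent) in 20 mM phosphate pH 7.0 with 0.01% (detergent screen) or 0.0001% Triton X-100 was preincubated with compounds for 15 min at room temperature. Nitrocefin was then added from an 800 uM solution, and hydrolysis was followed at 480 nm.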
# Vaccinia Venus – inhibitors of vaccinia virus (Venus reporter) | Vaccinia virus Venus reporter expression, fluorescence | Potency, µM (top dose mostly 36.5 µM), for inactives: at the highest dose activity change, negative = inhibition, actives largely listed as inhibitors | actives 0.46% (n = 330,000); calls by dose curve; tested in A549 cells; further: on the % scale 0 is the no-effect control and ±100 the full control effect; nearly all actives have a fitted effect of over 30% in size
# AMA1 RON2 block – inhibitors of Plasmodium falciparum AMA1-RON2 interaction; actives 0.2% (n = 360,000); AID 720542; AlphaScreen AMA1-biotinylated RON2 peptide binding; Potency, µM (series often up to 58.2 µM), for the others: at the top dose activity change, negative = inhibition, actives largely listed as inhibitors;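 further: 0% = vehicle wells and -100% = peptide control; nearly all actives have a fitted effect of over 45% in size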
#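 AMA1 (3D7) with his tag at 25 nM final met compounds first, then biotinylated RON2 peptide at 25 nM; detection used donor plus acceptor beads, 10 µg/mL apiece, read by AlphaScreen after 30 min at room temperature.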
# VACV mCherry inh – vaccinia inhibition (mCherry reporter) | Vaccinia virus mCherry reporter infection, fluorescence | Potency, µM (top dose mostly 36.5 µM), inactives show at the top dose activity change, negative = inhibition, most hits filed as inhibitors | actives 0.63% (n = 310,000); calls by dose curve; tested in A549 cells; further: on the % scale 0 is the no-effect control and ±100 the full control effect; nearly all actives have a fitted effect of over 35% in size
# * marks the source's active call; other numbers are inactive results; i = inactive; ? = inconclusive; / = no result given; [ ] = remark or other dose. Most compounds without a hit are left out; they make up all but 1.4% or so of the library. Unless noted, the call rests on the fitted dose curve; in most records, active means well fitted curve in the direction sought with a large enough effect; inconclusive means small, poorly fitted or top-dose-only effect, or another doubt; inactive means no such curve, though single readings can be large; an effect the other way counts as inactive or inconclusive. Potency means the concentration at half of the fitted maximal effect.
SMILES,SARS PLpro yeast,AmpC detergent,AmpC inh no detg,Vaccinia Venus,AMA1 RON2 block,VACV mCherry inh
Cc1c(C(=O)NCCC2CCCN2C)cnn1-c1nccc(-c2ccccc2F)n1 (stereo not drawn),/,/,/,5%,/,-7%
CC(NC(=O)Nc1ccccc1)C(c1cccs1)N1CCOCC1 (stereo not drawn),4%,?,-12%,6%,3%,-20%
N=C1CCC(=N)c2c1c(O)c1ccccc1c2O,-4%,-10%,-53%,78%,20µM*,4%
CC(=O)OCC#CCSc1nc2ccccc2n1C,22µM*,5%,-25%,-10%,-10%,-28%
COC(=O)C1=CN(c2ccc(C(C)(C)C)cc2)C(N)=C(C#N)C1c1cccc2ccccc12 (stereo not drawn),/,/,/,-12%,29%,8.9µM*
CCCCS(=O)(=O)CC(COc1ccccc1)OC(=O)c1ccccc1 (stereo not drawn),-2%,?,-19%,7.9µM*,19%,/
Cn1c(SCC(=O)NCc2ccco2)nnc1-c1c[nH]c2ccccc12,-9%,?,-17%,-2%,15%,-3%
COc1ccc(NC(=O)CN(C)C(=O)c2cc(S(=O)(=O)N(C)C)ccc2N2CCCC2)cc1,/,?,-2%,-16%,-2%,i
O=C1C(=C(c2ccccc2)c2ccccc2)Nc2ccccc21,-17%,0%,-24%,6%,25µM*,/
CCOC(=O)Cn1c(COc2ccccc2OC)[n+](C)c2ccccc21,/,/,/,/,38%,/
Oc1c(Cl)cc(Cl)cc1/C=N/Nc1ncc(Br)cn1,-2%,-5%,-25%,?,78%,1.6µM*
CN1CCCN(C(=O)CC2(CC(=O)O)CCCC2)CC1,-2%,28µM*,-40%,-3%,2%,-13%
COc1ccc(/C(C)=N/NC(=O)c2cc(-c3cccnc3)nc3ccccc23)cc1,5%,?,-13%,-6%,12%,-4%
C=CS(=O)(=O)N(Cc1ccc(Cl)c(Cl)c1)C[C@@H](O)CO,7%,/,3%,0.05µM*,-3%,0.28µM*
CN(C)c1ccc(NC(=S)c2ccccn2)cc1,-27%,-10%,-30%,-18%,14µM*,-24%
O=C(O)CCCNc1cc(N2CCN(C3CCCCC3)CC2)c2noc3c2c1C(=O)c1ccccc1-3,/,9%,/,-11%,/,i
CNc1cccc2c1C(=O)c1ccccc1C2=O,-22%,-9%,-23%,42%,4µM*,7%
Cc1cc2c(s1)c1c(C)nn(Cc3ccc(F)cc3)c(=O)c1n2C,4%,3%,-23%,/,/,/
COc1ccccc1-c1ccnc(-n2ncc(C(=O)NC(c3cccnc3)C(F)(F)F)c2C)n1 (stereo not drawn),/,/,/,-27%,/,?
C[C@@H]1CN(Cc2ccc3c(c2)CN(Cc2nc(-c4ccccc4)cs2)CCO3)C[C@H](C)O1,/,/,/,-25%,/,-22%
CC[C@H]1OC(=O)[C@H](C)C(=O)[C@H](C)[C@@H](O[C@@H]2O[C@H](C)C[C@H](N(C)C)[C@H]2O)[C@](C)(OC)C[C@@H](C)C(=O)[C@H](C)[C@H]2N(CCCCn3cnc(-c4cccnc4)c3)C(=O)O[C@]12C,/,/,/,-8%,/,-14%
O=C(Nc1ccc([N+](=O)[O-])cc1Cl)c1cc(Br)ccc1O,/,/,/,0.79µM*,/,3.5µM*
CC(C)CC(=O)N1CCN(c2ccc([N+](=O)[O-])cc2Cl)CC1,-35%,-9%,26%,/,-15%,/
CCn1c(C)c(C)c2cc(C(=O)NCC(C)c3ccccc3)ccc21 (stereo not drawn),/,7%,/,-2%,/,-12%
COc1ccc(C=CC(=O)c2ccc(OCc3ccccc3)c(OC)c2)cc1OC,/,/,/,11µM*,-10%,28µM*
CCC1CN(C(=O)N2CCC(C(=O)NCCCc3ccccc3)CC2)c2ccccc2O1 (stereo not drawn),/,19%,/,-12%,/,-6%
